Bioassay records: PubChem BioAssay, National Center for Advancing Translational Sciences (NCATS)
Integrin act MD = integrin-mediated muscular dystrophy alleviation activation. Potency, µM (top dose mostly 38.3 µM), inactives show at the highest dose activation, most hits filed as activators. 350,000 tested, 0.064% active. alpha7betagal myoblasts, beta-gal FDG fluorescence, 48 h;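 further: potency means the concentration at half of the fitted maximal effect; 100% = response of the positive control SU9516; nearly all actives have a fitted effect of over 60% in size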
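alpha7betagal+/- myoblasts (passage 13, 250/well) treated 48 h at 37C with compounds at 1:260 dilution of DMSO stock. Lysed, then beta-galactosidase activity read as FDG fluorescence (ex 480/em 540) after 30 min, with pre-read for autofluorescence.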
RORg inh = ROR gamma (mouse) transcription inhibition; 310,000 tested, 5.4% active; Drosophila S2 Gal4-RORgamma UAS-luciferase reporter, 20 h; P51450; Potency, µM (doses to about 53.6 µM), inactives show at the highest dose activity change, negative = inhibition, usual class: inhibitors; further: potency means the concentration at half of the fitted maximal effect; on the % scale 0 is the no-effect control and ±100 the full control effect; nearly all actives have a fitted effect of over 60% in size
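ROR gamma transcriptional activity was tracked as Gal4-UAS luciferase output in stably transfected Drosophila Schneider cells, with compound added 1 hr before 700 uM copper sulfate induction and a 20 hr ambient-temperature incubation.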
Giardia kill = kills Giardia lamblia. Giardia lamblia trophozoite viability. activity change, % at 7.66 µM, hits read low. 340,000 tested, 0.15% active. AID 540267; in the data active means activity change below about -80%; inconclusive means between about -30% and that limit;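 further: parasites exposed to compound for two days anaerobically before the ATP read; on the % scale 0 is the no-effect control and ±100 the full control effect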
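Killing of trophozoites was scored by loss of ATP luminescence after a 48 hrs anaerobic exposure to compounds at 37 deg C, using 100 cells per well.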
VP16 counter = counter-screen for ROR gamma inhibitors: Gal4-VP16 reporter. Drosophila S2 Gal4-VP16 UAS-luciferase, luminescence, 20 h. Potency, µM (doses to about 53.6 µM), without a hit: at the highest dose activity, negative = inhibition, hits mostly inhibitors. 310,000 tested, 3.5% active. AID 2546;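 further: Gal4-VP16 expression switched on by copper sulfate through the metallothionein promoter; potency means the concentration at half of the fitted maximal effect; on the % scale 0 is the no-effect control and ±100 the full control effect; nearly all actives have a fitted effect of over 50% in size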
ERG-DNA inh = ERG Ets/DNA interaction inhibition. AID 624246. 370,000 tested, 0.028% active. Potency, µM (top dose mostly 76.9 µM), for the others: at the top dose FP activity, negative = inhibition, usual class: inhibitors. fluorescence polarization, His-ERG Ets domain / labelled DNA; active means well fitted inhibition curve with a large enough effect in the polarisation, with a control signal flat; inconclusive means small, poorly fitted or top-dose-only effect, or effect the other way, or a change in a side signal; inactive means no such curve, though single readings can be large or run the other way; the % refers to the polarisation;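 further: polarization taken with two DNA probes labelled with fluorescein and Texas red; potency means the concentration at half of the fitted maximal effect; % of control where 0% means no effect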
Target sequence (P11308 whole entry, looked up, the tested form may be a part): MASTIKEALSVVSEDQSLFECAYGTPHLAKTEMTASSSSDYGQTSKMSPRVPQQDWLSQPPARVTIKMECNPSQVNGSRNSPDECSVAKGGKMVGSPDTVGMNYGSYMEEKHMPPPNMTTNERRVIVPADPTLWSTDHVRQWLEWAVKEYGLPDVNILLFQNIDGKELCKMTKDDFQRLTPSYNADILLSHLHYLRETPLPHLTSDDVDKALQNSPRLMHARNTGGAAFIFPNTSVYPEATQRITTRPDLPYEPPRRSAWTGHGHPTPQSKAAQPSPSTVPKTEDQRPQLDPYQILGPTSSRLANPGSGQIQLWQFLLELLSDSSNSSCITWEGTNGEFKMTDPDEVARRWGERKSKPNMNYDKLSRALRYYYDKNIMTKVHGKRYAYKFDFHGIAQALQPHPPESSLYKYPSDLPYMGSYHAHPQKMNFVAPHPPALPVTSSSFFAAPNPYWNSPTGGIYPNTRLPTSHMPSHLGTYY
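His-tagged ERG Ets domain (1 uM in the protein solution; 300mM KCl, 50mM Tris-HCl, 1mM EDTA, 1mM DTT, pH 7.5) received compound, then a probe mix of 5 nM fluorescein-DNA and 100nM Texas-615-DNA. Fluorescence polarization was read for both dyes.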
Starred values were filed as active, the others as inactive; ? = inconclusive; . = no result given; [ ] = remark or other dose. Only a selection was taken, and hits are over-represented in it overall. Unless noted, the call rests on the fitted dose curve; in most records, active means well fitted curve in the direction sought with a large enough effect; inconclusive means small, poorly fitted or top-dose-only effect, or another doubt; inactive means no such curve, though single readings can be large; an effect the other way counts as inactive or inconclusive.

SMILES | Integrin act MD | RORg inh | Giardia kill | VP16 counter | ERG-DNA inh
O=C(CN1C(=O)NC2(CCCCC2)C1=O)Oc1ccc2ccc(=O)oc2c1 | 14.8% | . | 14.0 | . | 1.3%
O=S(=O)(Nc1cccnc1)c1cccc2ccccc12 | . | . | 1.5 | . | .
CCOC(=O)C1=C(C)N=C2c3ccccc3C(=O)C2C1c1ccc(Cl)cc1 (centres undefined) | -16.8% | 36.5% | -2.4 | 1.0% | -2.9%
S=C1SCN(Cc2ccco2)CN1Cc1ccco1 | -35.1% | 2.51µM* | -2.1 | 3.16µM* | -8.7%
C/C(=N\NC(=O)C(N)=O)c1cccc(C(F)(F)F)c1 | -4.2% | 1.6% | -3.8 | -20.3% | 7.4%
O=C(Nc1nccs1)c1ccc(-c2ccc(Cl)cc2)o1 | 0.0% | 3.98µM* | ? | ? | -4.4%
CS(=O)(=O)c1ccc(-c2nnc(NC(=O)c3cccc(N4C(=O)CCC4=O)c3)o2)cc1 | 0.1% | . | 0.2 | . | -0.6%
[C-]#[N+]/C(C#N)=C\c1cc(C(C)(C)C)c(O)c(C(C)(C)C)c1 | . | 0.199µM* | . | 8.91µM* | .
CCOC(=O)c1c(C)oc2c1c(C(c1ccccc1)N1CCOCC1)c(O)c1ccccc12 (centres undefined) | -19.3% | ? | 7.8 | 10µM* | 1.7%
Cc1ccccc1N(C(=O)Cn1nnc(-c2ccc(F)cc2)n1)C(C(=O)NC(C)(C)C)c1ccncc1 (centres undefined) | -2.3% | 17.3% | 25.1 | -12.3% | 0.2%[15.4 µM]
COc1ccccc1CNc1ccnc(-c2cccnc2)n1 | . | 5.1% | . | 0.2% | .
COc1ccc(C2CC(=O)C=C3c4ccc(OC)cc4CCC32)cc1 (centres undefined) | 12.8% | . | . | . | .
O=c1oc2c(O)cccc2cc1-c1nc2ccccc2[nH]1 | -625.4% | ? | ? | ? | 3.1%
CCN(c1ccccc1)S(=O)(=O)c1ccc(C(=O)Nc2nnc(CSC)o2)cc1 | -47.2% | 0.355µM* | 9.6 | 0.891µM* | -6.2%
COCc1cc(OC)nc(-c2csc(C)n2)n1 | 15.7% | 11.2µM* | 4.9 | -23.4% | 10.0%
COC(=O)c1ccccc1OCCOc1ccccc1C(=O)OC | 3.0% | 20.7% | 0.1 | -0.4% | 4.2%
CCOc1cc(CNC(=O)C2COc3ccccc3C2)cc(OCC)c1OCC (centres undefined) | . | . | . | . | 4.0%
O=C(CSc1nnc(SCc2ccc(Cl)cc2)s1)N/N=C/c1c[nH]c2ccccc12 | -37.1% | 11.2µM* | -5.8 | 8.91µM* | .
COc1ccc2occ(C(=O)c3ccccc3)c2c1 | 0.0% | 21.1% | -1.0 | -15.3% | 15.8%
CC1CC(C)CN(C(=S)Nc2ccc(OC(F)F)cc2)C1 (centres undefined) | 6.0% | 11.2µM* | -3.3 | ? | 10.8%
COc1ccccc1-c1nc2n(n1)C(c1ccccc1Cl)C(C(=O)Nc1cccnc1)=C(C)N2 (centres undefined) | . | . | . | . | -5.0%
COc1ccc(/C=C/C(=O)Nc2ccccc2C(=O)O)cc1 | -39.3% | 7.94µM* | ? | 10µM* | -0.5%
O=C(NC1CCCCC1)C(c1cccnc1)N(C(=O)CCl)c1cccc(Cl)c1 (centres undefined) | -52.5% | 12.6µM* | -1.1 | ? | .
O=C(NC(NC(=S)Nc1c(Cl)cccc1Cl)C(Cl)(Cl)Cl)c1cccc([N+](=O)[O-])c1 (centres undefined) | -66.5% | ? | -11.6 | 8.91µM* | -2.0%
C/C=C/c1ccc2c(c1)O[C@H](CN(C)C(=O)NC1CCCC1)[C@H](C)CN([C@H](C)CO)S2(=O)=O | 6.4% | . | . | . | .
SMILES | Integrin act MD | RORg inh | Giardia kill | VP16 counter | ERG-DNA inh
O=C(Nc1ccc(OCC(=O)N2CCOCC2)cc1)c1ccccc1Cl | -3.2% | 11.2µM* | ? | 7.94µM* | 4.1%
O=C(Nc1ccc(-n2ccc(C(F)(F)F)n2)cc1)Nc1cccc(Cl)c1 | . | ? | . | 17.8µM* | .
O=C1CSC(=S)N1/N=C/C=C/c1ccccc1 | -30.7% | 2.51µM* | 0.5 | ? | 13.6%
O=c1c2cc(N3CCOCC3)ccc2[nH]c(=S)n1Cc1ccccn1 | -17.5% | 7.94µM* | -15.0 | ? | 0.4%
CC1CCC(C(C)C)C(OC(=O)Cn2c(-c3ccc(Br)cc3)[n+](C)c3ccccc32)C1 (centres undefined) | -68.2% | ? | 4.1 | ? | 1.3%
Cc1snc(SCC(=O)N/N=C(\N)COc2cccc(C(F)(F)F)c2)c1C#N | -7.5% | 5.01µM* | 7.3 | 6.31µM* | 3.0%
COc1ccc(Cn2c(=O)n(Cc3ccco3)c(=O)c3oc4ccccc4c32)cc1 | . | . | . | . | -7.5%
CCN1CCN(c2cc(C)c3cc(NC(=S)N4CCCC(C)C4)ccc3n2)CC1 (centres undefined) | -68.2% | -36.1% | -23.1 | -9.5% | -6.5%
Cc1ccc(Nc2cc(C)c3c(O)cccc3n2)cc1C | ? | ? | -11.3 | 10µM* | -3.4%
CCc1cc(C(=O)NNC(=O)CCN2CCN(c3ccccc3)CC2)sc1C | -0.2% | -9.1% | -2.9 | -3.8% | 15.1%
Cc1nnsc1C(=O)N1CCCC(N2CCN(c3ccc(F)cc3)CC2)C1 (centres undefined) | 5.1% | -1.8% | -4.2 | -0.6% | 14.8%
CC1CCCCN1CCNC(=O)c1ccc2c(=O)n(CCc3ccccc3)c(=O)[nH]c2c1 (centres undefined) | -62.5% | 3.8% | 25.8 | -2.7% | 5.7%
CN(Cc1cn(-c2ccccc2)nc1-c1ccc2c(c1)OCO2)Cc1nccn1C | 6.7% | 11.2µM* | 19.6 | 11.2µM* | 3.3%
Cc1cnc([N+](=O)[O-])n1CCOC(=O)c1cccc(F)c1 | 5.0% | -4.2% | -80.7* | -11.2% | -7.4%
COc1ccc([N+](=O)[O-])c(S(=O)(=O)c2ccc(Cl)cc2)n1 | -55.1% | ? | 6.7 | ? | 1.2%
O=[N+]([O-])c1ccc(Nc2ccc(Cl)cc2)nc1 | ? | -13.2% | 12.1 | -11.0% | 2.0%
O=C/C(=C\Nc1ccccn1)c1nc2cc(Cl)ccc2o1 | -13.2% | 5.62µM* | -12.4 | 10µM* | -1.1%
C=C(C)COc1ccc(C2NC(=O)c3ccccc3O2)cc1OCC (centres undefined) | 1.7% | 0.8% | 5.7 | 8.9% | -1.0%
CCc1ccc2oc(C(=O)NCCc3ccc(OC)c(OC)c3)cc(=O)c2c1 | . | . | . | . | 3.2%
CC(C)c1ccc2[nH]c(O)c(N=NC(=O)c3ccc(CSc4nncn4C)cc3)c2c1 | 7.3% | 5.5% | 11.7 | -0.7% | 0.4%
Cc1cc(C)nc(N/N=C2/CCCC/C2=C\c2ccccc2)n1 | -19.4% | 1.41µM* | 15.7 | 10µM* | 2.9%
Cc1ccc(N(C)S(=O)(=O)c2cccc(C(=O)NC3=NCCS3)c2)cc1 | 12.6% | ? | -9.5 | ? | -12.4%
O=C1CC(SCc2nc3ccccc3[nH]2)C(=O)N1c1cccc(Cl)c1 (centres undefined) | -26.3% | 10µM* | 7.2 | 12.6µM* | -5.4%
O=S(=O)(c1ccc(NC(=S)N/N=C/c2ccc(Oc3ccccc3)cc2)cc1)N1CCOCC1 | -21.8% | 0.501µM* | 24.5 | -6.0% | -8.3%
CCOC(=O)c1ccc(NC(=S)NCc2ccc(F)cc2)cc1 | -0.3% | . | 4.2 | . | -9.3%
O=C1NC(c2ccccn2)Nc2sc3c(c21)CCC3 (centres undefined) | 0.0% | 14.1µM* | 13.6 | ? | 5.5%
COc1ccc2c(c1)c(=O)oc1cc(OCC(=O)N3CCCC(C)C3)ccc12 (centres undefined) | 4.5% | -28.6% | 18.5 | 10µM* | -7.0%
